Bioassay records deposited in PubChem by several laboratories.
RTF Ca sens inh = cardiac RTF calcium sensitivity inhibitors, primary screen, biochemical, IANBD-TnC fluorescence, EC70 calcium; Troponin I, cardiac muscle (Homo sapiens) + Troponin T, cardiac muscle (Homo sapiens) + …; IANBD-labeled cardiac RTF, Ca2+ fluorescence; inhibition, % at 7.15 µM; 340,000 compounds, 0.12% hits;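 active means inhibition above the mean inhibition of all tested compounds plus 3 SD, cut at about 17% in these data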;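 further: assay run at fixed EC70 calcium of 1.6 mM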
CRFBP-R2 agonist = agonists of CRF-BP/CRF-R2 complex, primary screen, cell-based, HEK293, calcium dye fluorescence, uHTS; 350,000 compounds, 0.46% hits; calcium dye fluorescence (FLIPR); percent of saturating CRF peptide response; activation, % at 13.2 µM; CRF-binding protein / CRF receptor 2 complex (human);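 active means activation of at least 50%, plus an integration ratio under a set limit after plate pattern correction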;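 further: plate controls were neutral control wells without compound for no effect and CRF at EC100 for full effect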
RTF Ca sens act = cardiac RTF calcium sensitivity activators, primary screen, biochemical, IANBD-TnC fluorescence, EC20 calcium; Troponin I, cardiac muscle (Homo sapiens) + Troponin T, cardiac muscle (Homo sapiens) + …; IANBD-labeled TnC RTF fluorescence at EC20 calcium; 0% EC20 calcium, 100% full calcium; activation, % at 7.2 µM; 340,000 compounds, 0.24% hits; AID 493008, 2010;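 active means activation above the mean over all tested compounds plus 3 SD, cut at about 30% in these data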;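 further: rise in fluorescence read as greater calcium sensitivity of cardiac thin filaments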
CRFR2-BP antag = antagonists of CRF-BP/CRF-R2 complex, primary screen, cell-based, HEK293, calcium dye fluorescence, uHTS. CRF-induced calcium fluorescence. inhibition, % at 11.8 µM. 350,000 compounds, 0.59% hits;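 active means inhibition of the ligand-induced calcium signal above about 50% at the single tested concentration, limit read from the data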
Numbers without * were called inactive; x = no result given. Hits are enriched below; roughly 1.3% of the tested compounds scored in any of these assays.

SMILES | RTF Ca sens inh | CRFBP-R2 agonist | RTF Ca sens act | CRFR2-BP antag
COc1ccc(CN(C(=O)c2ccc(C)cc2)C2CCS(=O)(=O)C2)cc1 (stereo not given) | -6.1 | 0.5 | 1.7 | 63.7*
C/C(=N\NC(=O)c1ccc(NS(=O)(=O)c2cccs2)cc1)c1ccccc1 | -10.0 | -0.8 | 10.5 | 58.2*
CCC(=O)NCCC(c1ccco1)c1ccccc1OC (stereo not given) | -4.6 | 0.6 | 3.4 | -16.6
Cc1ccc(CNC(=O)C2CCCN2C(=O)Nc2ccc(F)cc2)cc1 (stereo not given) | 1.2 | -1.1 | -2.7 | 21.6
O=c1[nH]c2cc3c(cc2cc1CN(CCO)S(=O)(=O)c1ccccc1)OCCO3 | 8.2 | 0.0 | -1.8 | -4.1
CC1=C(C(=O)N(C(C)C)C(C)C)CC(CC(=O)NC2CCCC2)C(=O)N1Cc1ccccc1 (stereo not given) | x | 6.5 | x | -1.4
Cc1nc2c(C(=O)NCCc3ccccc3)c[nH]n2c(=O)c1Cl | 0.9 | -3.3 | -3.7 | 50.8*
CNC(=O)COc1coc(CN2CCN(C(=O)c3ccco3)CC2)cc1=O | 8.0 | 2.2 | 0.8 | -2.8
CCOC(=O)CC/C(C)=N\N=C1\SC(CC(=O)O)C(=O)N1c1ccccc1 (stereo not given) | -12.5 | 0.6 | 2.1 | 3.0
O=C(NNC(=O)c1cccc(S(=O)(=O)N2CCCCC2)c1)c1ccccc1 | 0.2 | -0.2 | 2.2 | 103.3*
Cc1cc(/C=C(/C#N)C(=O)O)c(C)n1-c1cccc2ccccc12 | -3.0 | -4.5 | 0.6 | 75.7*
CCN(CC(=O)Nc1ccc(OC)cc1)C(=O)c1cc(S(=O)(=O)N2CCOCC2)ccc1N1CCCC1 | -4.1 | -1.6 | 2.5 | 69.9*
O=C(COC(=O)c1ccc([N+](=O)[O-])s1)Nc1cccc(S(=O)(=O)NC2=NCCCCC2)c1 | 2.1 | -1.0 | -0.8 | 68.3*
CCC(CC)C1=NN2C(=N)/C(=C\c3cc(C)n(-c4cccc(C)c4)c3C)C(=O)N=C2S1 | -4.4 | 87.0* | -4.7 | -63.8
COc1ccccc1C(=O)NC(=O)CSc1nnc(N)s1 | -3.0 | 1.1 | -0.8 | -4.9
Cc1ccc(S(C)(=O)=NS(=O)(=O)c2cccc3nsnc23)cc1 (stereo not given) | 3.4 | -2.7 | 2.8 | -1.5
Cc1ccc(S(=O)(=O)N[C@@H](C)C(=O)OCC(=O)N2c3ccccc3NC(=O)C2(C)C)cc1 | -0.7 | -0.5 | 1.2 | 0.4
O=C(O)c1cc(-c2ccccc2)nn1CC1CC(c2cccc([N+](=O)[O-])c2)=NO1 (stereo not given) | x | -2.8 | x | 2.3
Cc1nn(-c2ccccc2)c2nc(C(F)(F)F)[nH]c(=O)c12 | -44.4 | -0.8 | 3.2 | 28.4
Cc1ccc(C(=O)NC(=S)NNC(=O)COc2ccccc2C)cc1 | 1.2 | 114.0* | -3.0 | -50.4
CCNC(=O)CN(C1CCCCC1)S(=O)(=O)c1ccc(F)cc1 | 13.0 | -1.1 | -4.3 | 45.9
CN(C)C=NC(=O)c1cn(-c2ccc(F)cc2)c(=O)c2ccccc12 | -6.1 | -0.1 | 3.2 | -2.1
COC(=O)C(OC(=O)c1ccccc1)C(C)Br (stereo not given) | 5.4 | -2.9 | 6.9 | 63.0*
Cc1ccc(C(=O)CSC2=C(C#N)C(c3ccco3)CC(=O)N2)c(C)c1 (stereo not given) | -6.3 | 56.8* | 1.8 | -58.3
COc1cccc2c(=O)n(CC(=O)N3CCc4ccccc43)ccc12 | -1.1 | 71.9* | -2.7 | -54.9
SMILES | RTF Ca sens inh | CRFBP-R2 agonist | RTF Ca sens act | CRFR2-BP antag
Cc1cc(C)cc(NC(=O)COC(=O)CN=C2NS(=O)(=O)c3ccccc32)c1 | -12.0 | 2.8 | 1.8 | -8.1
Cc1ccccc1N1CCN(CC(=O)Nc2ccccc2C(=O)NC2CC2)CC1 | -3.2 | -0.2 | 1.5 | 12.5
CCCN1Cc2cccc(C(=O)NCc3cccs3)c2C1=O | 1.7 | 0.6 | 3.5 | 57.6*
CC(=O)Oc1ccc(N2C(=O)C3C(C2=O)C(C(=O)c2ccc(Cl)cc2)N2CCCC32)cc1 (stereo not given) | -39.0 | 40.5 | 44.6* | -22.1
O=C(Cc1ccc(-n2cccc2)cc1)N1CCN(c2ccccc2F)CC1 | -7.1 | -4.1 | -4.0 | 52.9*
CC(=O)N1CCN(S(=O)(=O)c2cccc(C(=O)NCc3ccc(F)cc3)c2)CC1 | -6.9 | 1.5 | 1.6 | 89.3*
O=C(COc1ccc(S(=O)(=O)N2CCOCC2)cc1)Nc1ccccc1Cl | -25.6 | 0.0 | -6.3 | 2.4
CCc1ccc(C2C(C#N)=C(N)SC(N)=C2C#N)cc1 | -42.7 | 50.2* | 40.4* | -25.6
Cc1cccc(N2CCN(C(=O)C3CCC(=O)N(Cc4ccccc4F)C3)CC2)c1C (stereo not given) | -3.7 | -2.0 | -0.1 | 9.3
CCCn1c(/C=C/c2cc[n+](C)cc2)nc2ccccc21 | -13.6 | 12.9 | 1.7 | 6.2
Cc1ccc(CNC(=O)c2ccc(N3CCC4(CC3)CC(c3cccc(Br)c3)=NO4)c(NC(=O)c3cccc(C)c3)c2)cc1 | -4.2 | 1.6 | -5.0 | -3.8
Cc1cccc(C(=O)NC(=S)NNC(=O)COc2c(C)cccc2C)c1 | -0.7 | 166.5* | -3.1 | -90.3
Cc1cc(N2CCCCC2)nc(NCc2ccccc2)n1 | -10.1 | 0.3 | -0.3 | -7.7
Cc1cccc(C)c1-n1cccc1/C=C1/C(=N)N2C(=NC1=O)SN=C2S(C)(=O)=O | -4.5 | -0.7 | 0.8 | 58.7*
CC(C)CSc1nnc2[nH]c(=O)cc(N)n12 | 2.6 | 1.0 | -5.3 | 96.0*
CCc1noc(C)c1C(=O)N1CCSC1=Nc1cccc(Cl)c1C | 2.4 | -2.7 | -0.6 | 71.2*
CN1CCCCCC1=Nc1ccc([N+](=O)[O-])cc1 | -1.1 | -0.4 | 7.5 | -1.7
CCOc1ccccc1N(CC(=O)N1CCCCCC1)S(=O)(=O)c1ccc(C)cc1 | -2.8 | 31.2 | -2.4 | -29.7
CC(=O)Nc1ccc(S(=O)(=O)N2CCC(c3nnc(-c4ccc(C)cc4)o3)CC2)cc1 | -13.5 | -5.4 | 1.3 | 77.4*
COc1ccc(-n2c(O)c(/C=N/NS(=O)(=O)c3ccc(C)cc3)c3ccccc3c2=O)cc1OC | -75.1 | 101.5* | 58.6* | -153.8
O=C(CCN1CCCC1=O)NC1CCCc2c1cnn2-c1ccc(F)cc1F (stereo not given) | -2.9 | 0.1 | 3.1 | 2.2
Cc1c(NC(=O)NC(=O)c2ccc(F)cc2)c(=O)n(-c2ccccc2)n1C | -0.1 | -0.7 | -5.0 | -2.9
COc1ccc([C@H]2N[C@]3(CCCN(Cc4ccc(Cl)cc4)C3=O)[C@H]3C(=O)N(Cc4ccccc4)C(=O)[C@@H]23)cc1 | x | 0.1 | x | -3.9
Cc1c(N=C2N=C(NC(=O)c3ccc(F)cc3)c3ccccc32)c(=O)n(-c2ccccc2)n1C | -0.3 | 65.3* | 11.7 | -54.2
COc1cc2[nH]c3c(=O)n4c(nc3c2cc1OC)SCCC4 | -4.8 | 44.1 | -5.5 | 93.0*
Cc1ccc(-c2csc(NC(=O)c3ccccc3F)c2C(=O)O)cc1 | -9.5 | 0.1 | -2.0 | 44.8
O=C(Nc1ccc(Oc2ccc(C(=O)O)c(C(=O)O)c2)cc1)c1cccs1 | -1.5 | -1.4 | 6.0 | 9.9
COC(=O)[C@H]1C[C@H](O)CN1S(=O)(=O)c1ccc(Br)cc1F | -9.9 | 2.7 | -4.9 | 5.1
